Screen size: about 400,000 compounds; about 13,000 (3.2%) were called active. Not shown: some 18% with an inconclusive outcome. Calls follow the shape of the dose curve; as a rule, active = well fitted cell-killing curve with a large enough effect; inconclusive = small, poorly fitted or top-dose-only effect, or effect the other way; inactive = flat fitted curve, though single readings scatter. Shown is part of a subset that was picked to be rich in actives. Entries that show only a call come without a potency.
Test: qHTS assay for MDR1-selective chemotherapeutics: Primary screen using the drug-selected MDR subline cells KB-V1; also: nearly all actives have a fitted effect of over 60% in size
Details: KB-V1 MDR cells viability, CellTiter-Glo, 72 h; series mostly up to 46.1 µM
How it was run: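 Cytotoxicity toward P-gp-expressing KB-V1 cells was determined as loss of CellTiter-Glo luminescence after 72 h at 37 degrees C. Compounds were tested in quantitative HTS format across a concentration range, with curves fitted to normalized data.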
Potency is read from the fitted curve at half-maximal effect.

SMILES | Potency
CC(C)CCNC(=O)C(C)N(C(=O)Cn1nnc(-c2ccc(F)cc2)n1)C1CCCC1 (stereo not given) | inactive
CN(C)c1ccc(/C=C2\C=Cc3ccccc32)cc1Br | inactive
COc1ccc(Cl)cc1NC(=O)COc1ccc2c(c1)OCO2 | inactive
CCc1cc2c(N3CCN(c4nnc(CC)s4)CC3)ncnc2s1 | 3.66 µM (active)
O=C(c1ncn2c1c(=O)[nH]c1ccccc12)N1CCc2ccccc2C1 | inactive
COc1cc([N+](=O)[O-])ccc1NC(=O)CN1CCCC1 | inactive
CC(=O)c1cccc(-c2cnc3c(NC=O)cc(-c4ccccc4Oc4ccccc4)cn23)c1 | inactive
CSc1ccc(CN2CCC2(C)C(=O)Nc2ccc(C)c(O)c2)cc1 (stereo not given) | inactive
Cc1nc2ccc(S(=O)(=O)N(CC(=O)Nc3ccc(F)cc3)Cc3ccccc3)cc2s1 | inactive
CC(C)c1ccc(S(=O)(=O)NC2CCCC2)cc1 | inactive
CCCCCCOc1ccc(OC(=O)c2cccnc2)cc1 | inactive
COc1cc2c(cc1OC)C(C(=O)NCc1ccco1)C1c3ccccc3CCN1C2=O (stereo not given) | 14.6 µM (active)
Cc1ccc(S(=O)(=O)N2CC[C@H]3[C@@H](C2)C(=O)C[C@@H](c2ccccc2)N3S(=O)(=O)c2ccc(C)cc2)cc1 | inactive
Cc1c(C(=O)NCc2ccccc2)cnn1-c1ccccc1 | inactive
O=C(NCCCN1CCOCC1)c1cc2c(s1)CCC2 | inactive
O=C(C1CCCO1)N1CCN(C(=O)C23CC4CC(CC(C4)C2)C3)CC1 (stereo not given) | inactive
Cc1ccc(NC(=O)CC2C(=O)N(Cc3ccccc3)C(=S)N2NC(=O)c2cccc(F)c2)c(C)c1 (stereo not given) | 4.11 µM (active)
CCOC(=O)c1cc2cc(OC)ccc2n1C1CCN(C)CC1 | inactive
CC(=O)Nc1ccc(NC(=O)[C@@H](NC(=O)c2cccc(C)c2)C(C)C)cc1 | inactive
O=C(c1ccc2c(c1)N(Cc1ccccc1F)C(=O)c1ccccc1S2(=O)=O)N1CCOCC1 | inactive

SMILES | Potency
CCOc1cc(N2CCOCC2)c(OCC)cc1NC(=O)c1ccc(C)s1 | inactive
Cc1cc(OCCCC(=O)Nc2cc(S(=O)(=O)N3CCOCC3)ccc2N2CCOCC2)ccc1Cl | 13 µM (active)
C=CCNC(=O)c1ccc2nc(-c3ccco3)c(-c3ccco3)nc2c1 | inactive
CN1C[C@@H](CO)O[C@@H](n2cnc3c(N4CCN(CCO)CC4)ncnc32)C1 | inactive
COc1ccc(CN2CCC(C)(Oc3cccc(F)c3)C2)c2ccccc12 (stereo not given) | inactive
CCCCc1nc2ccccc2c(NC(=O)CN2CCN(C)CC2)c1CCC | 8.2 µM (active)
COc1ccc2c(c1)CCNC2Cc1ccc(OC)c(O)c1 (stereo not given) | inactive
CN1OC[C@@H]2CN(C(=O)c3cccc4ccccc34)[C@H](c3ccc(N4CCCCC4)cc3)C[C@@H]21 | inactive
O=C(CCC(=O)N1CCN(S(=O)(=O)c2ccccc2)CC1)NC1CCCc2ccccc21 (stereo not given) | inactive
Cn1c(=O)c2c(nc(SCC(=O)Nc3ccc(F)cc3)n2Cc2ccccc2)n(C)c1=O | inactive
CCOc1ccc(C(=O)NCC(=O)N2CCN(c3ccc(C(F)(F)F)cn3)CC2)cc1 | inactive
COc1cc2[nH]c(C)c(CCN3CCN(c4ccccc4)CC3)c2cc1OC | inactive
CCC(CC)C(=O)N1CCc2cc(OC)c(OC)cc2C1COc1ccc(F)cc1 (stereo not given) | inactive
Cc1noc(C)c1C(=O)N1CCC1(C)C(=O)NS(=O)(=O)c1ccc(C#N)cc1 (stereo not given) | inactive
CCOC(=O)c1nn(-c2cccc(C)c2)cc1C(=O)c1ccccc1 | 14.6 µM (active)
CCCNC(=O)C1(C)CCCN(Cc2cccc(C(F)(F)F)c2)C1 (stereo not given) | inactive
N#Cc1ccccc1-n1c(N)c(C(=O)N2CCCC2)sc1=S | 16.4 µM (active)
C/C(=N\NC(=O)COc1c(C)cccc1C)c1cccs1 | inactive
Cc1ccc(-c2noc(CCC(=O)Nc3ccccc3N3CCN(C)CC3)n2)cc1 | 20.6 µM (active)
CCOc1ccccc1N(CC)C(=O)Nc1cn(C)c(=O)c2ccccc12 | inactive

SMILES | Potency
O=C(Nc1cccc(-c2nnc(-c3ccccc3)o2)c1)C1CCCO1 (stereo not given) | inactive
Cc1nc2c(OCC(=O)C(C)(C)C)cccn2c1N(C)Cc1cccs1 | inactive
COc1cc(C(=O)NCc2nnc(SCC(=O)c3ccc(Cl)cc3)o2)cc(OC)c1OC | inactive
CC1=C(C(=O)N2CCOCC2)CC(CC(=O)NCCCN(C)C)C(=O)N1Cc1ccc(C(C)(C)C)cc1 (stereo not given) | inactive
COc1ccc(CN2C(=O)CC(Cc3ccc(C)cc3)C2=O)cc1OC (stereo not given) | 18.4 µM (active)
CCc1nc2ccc(C(=O)N3CCN(c4cc(Cl)ccc4C)CC3)cc2nc1CC | inactive
COc1ccc(C(CNC(=O)c2ccc(OCc3cscn3)cc2)N2CCCC2)cc1 (stereo not given) | inactive
CN(CCO)C(=O)c1nc[nH]c1C(=O)N(C)Cc1ccccc1 | inactive
CCOc1cc(-c2nnc(SCC(=O)NC3CCCC3)nc2-c2ccc(OC)c(OCC)c2)ccc1OC | inactive
O=C(Nc1ccccc1C(F)(F)F)c1nc(S(=O)(=O)Cc2ccccc2F)ncc1Cl | inactive
Cc1cc2nc(-c3ccc(Cl)cc3)c(Cc3cccc(F)c3)n2c(C)c1Br | inactive
NC(=O)CSc1nnc(-c2cccc(S(=O)(=O)N3CCOCC3)c2)o1 | inactive
Cc1ccc2sc(N(Cc3cccnc3)C(=O)C3COc4ccccc4O3)nc2c1C (stereo not given) | inactive
CN1CCN(c2ccc([N+](=O)[O-])c(Sc3nc4ccccc4[nH]3)c2)CC1 | 14.6 µM (active)
Cn1c(=O)c2c(nc(NCCc3ccccc3)n2Cc2ccccc2)n(C)c1=O | 6.51 µM (active)
Cn1c(=O)[nH]c(=O)c2c1nc(CN1CCN(c3ccccc3F)CC1)n2CCc1ccccc1 | inactive
Cc1ccc(Nc2nnc(SCC(=O)c3cc4ccccc4o3)s2)cc1C | 20.6 µM (active)
O=C1N(Cc2ccccc2)c2ccc(Cl)cc2C1(O)c1c[nH]c2ccccc12 (stereo not given) | inactive
CCc1ccccc1NC(=O)N1CCN(C(=O)c2nsc3ccccc23)CC1 | inactive
COc1cccc(NC(=O)CN(C)C(=O)/C=C/c2cc(OC)ccc2OC)c1 | 10.3 µM (active)

— PubChem BioAssay AID1347076 (National Center for Advancing Translational Sciences (NCATS), 2019)
